Data: PubChem BioAssay (EPA / NIEHS)
Inconclusive results are not listed. The source made the active and inactive calls. Rule for the calls: active = hit-call score of the fitted dose curve at least 0.9, where 1 is the maximum; inconclusive = response in the unintended direction; inactive = score below 0.9.

These molecules were tested against human Thromboxane A2 Receptor (TXA2), TBXA2R (gene 6915) (UniProt P21731) (assay: NVS_GPCR_hTXA2: NovaScreen (NVS) G Protein-Coupled Receptor Assay for human Thromboxane A2 Receptor (TXA2) (AID 2283282);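 note: actives reduce bound radioligand signal relative to DMSO baseline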).
Chain of human Thromboxane A2 Receptor (TXA2), TBXA2R (gene 6915) (P21731 whole entry, looked up): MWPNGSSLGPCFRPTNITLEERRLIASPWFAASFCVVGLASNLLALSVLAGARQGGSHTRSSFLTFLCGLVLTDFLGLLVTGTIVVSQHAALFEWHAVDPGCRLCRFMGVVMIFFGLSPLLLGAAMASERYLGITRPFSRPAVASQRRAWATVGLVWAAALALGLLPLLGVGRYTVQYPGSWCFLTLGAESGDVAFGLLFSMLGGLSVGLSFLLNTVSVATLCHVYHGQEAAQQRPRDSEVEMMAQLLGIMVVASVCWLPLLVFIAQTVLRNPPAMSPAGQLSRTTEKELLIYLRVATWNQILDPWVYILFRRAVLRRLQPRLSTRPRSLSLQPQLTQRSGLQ
Protocol: NVS_GPCR_hTXA2 is a biochemical, single-readout assay that uses extracted gene-proteins from Human platelets in a cell-free assay. Measurements were taken 1 hour after chemical dosing in a 96-well plate.NVS_GPCR_hTXA2 is one of one assay component(s) measured or calculated from the NVS_GPCR_hTXA2 assay. It is designed to make measurements of radioligand binding, a form of binding reporter, as detected with scintillation counting signals by Filter-based radiodetection technology.Data from the assay component NVS_GPCR_hTXA2 was analyzed into 1 assay endpoint. This assay endpoint, NVS_GPCR_hTXA2, was analyzed in the positive analysis fitting direction relative to DMSO as the negative control and baseline of activity. Using a type of binding reporter, loss-of-signal activity can be used to understand changes in the binding as they relate to the gene TBXA2R. Furthermore, this assay endpoint can be referred to as a primary readout, because the performed assay has only produced 1 assay endpoint. To generalize the intended target to other relatable targets, this assay endpoint is annotated to the gpcr intended target family, where the subfamily is rhodopsin-like receptor.
Binding assays used specific radioligands (tritiated, iodinated) with non-radioactive competitive displacement ligands in agonist or antagonist protocols (as indicated) and various reference compounds and inhibitors to titrate specific binding to receptors and transporters. Most enzyme assays (CYPs, kinases, phosphatases, proteases, HDACs) used recombinant protein and specific substrates (fluorescence mostly, some colorimetric and radioactive) and inhibitors, followed by a biochemical separation of substrate and product. All assays for the biochemical HTS were initially run in duplicate at a single concentration (10 uM for CYP450 assays and 25 uM for all others). […] Each assay was run with positive and negative controls, and concurrent controls on every plate. The follow-up (secondary) screen tested active chemical-pairs in concentration series, as well as a few additional assays not tested in the primary screen, some selected negative inactives, and several cases re-run in the concentration series for confirmatory purposes.
In the case of `CCCCCCCCCCCCc1cccc(S(=O)(=O)O)c1`, the AC50 is reported as 8.31 µM (active). With `N#CCCC(Br)(C#N)CBr` (stereo unspecified) the AC50 was 0.594 µM (active). `O=C(O)COc1cc(Cl)c(Cl)cc1Cl` was tested, and the outcome was “inactive”. With `O=c1oc2ccccc2c(O)c1C(CC(O)c1ccc(-c2ccc(Br)cc2)cc1)c1ccccc1` (stereo unspecified) the AC50 was 12.2 µM (active). With `[Cl][Sn]([c]1ccccc1)([c]1ccccc1)[c]1ccccc1` the AC50 was 1.29 µM (active). With `O=C(N[C@H]1CN2CCC1CC2)c1ccc2c(c1)OCCO2` the outcome was “inactive”. In the case of `c1ccc2sc(SNC3CCCCC3)nc2c1`, the AC50 is reported as 1.12 µM (active). For `Oc1ccc(Cc2ccc(O)cc2)cc1`, the outcome was “inactive”. In the case of `CCOP(=S)(OCC)SCS(=O)(=O)C(C)(C)C`, the outcome is reported as “inactive”. In the case of `CCOP(=O)(OCC)OC(=CCl)c1ccc(Cl)cc1Cl`, the AC50 is reported as 0.35 µM (active). With `Oc1cccc(-c2ccccc2)c1` the outcome was “inactive”.
